{"source": "PubChem BioAssay AID1850", "about": "(Southern Research Specialized Biocontainment Screening …, 2009)", "note": "The campaign covered roughly 310,000 compounds. About 1,000 (0.32%) were called active. The rule behind the calls is not given here. Only a sample is shown. Results with a measured potency or affinity are listed apart."}
{"experiment": "Inhibition of PhoP regulon, Salmonella typhi GFP reporter cells, confirmation, 4 h (AID 1850);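 note: 0% = induced wells with vehicle and 100% = uninduced wells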", "conditions": "Salmonella Typhi PhoP-promoter GFP reporter, fluorescence, at 50 µM, active compounds read high"}
{"smiles": "O=C(Nc1ccc(C2=NCCN2)cc1)c1ccc(Cl)c(C(=O)Nc2ccc(C3=NCCN3)cc2)c1", "inhibition": "1.21% (inactive)"}
{"smiles": "Cc1cccc(NC(=O)Nc2ccncc2)c1", "inhibition": "16.9% (inactive)"}
{"smiles": "C/C(CC(=O)Nc1cc(C)ccn1)=N\\NC(=O)c1ccncc1", "inhibition": "3.7% (inactive)"}
{"smiles": "CCOC(=O)Cn1c(=N)n(CCOc2ccc(OC)cc2)c2ccccc21", "inhibition": "10.3% (inactive)"}
{"smiles": "CCOC(=O)Cn1c(=N)n(CCOc2cccc(C)c2)c2ccccc21", "inhibition": "-0.323% (inactive)"}
{"smiles": "O=C(NCc1ccccn1)C1CN(S(=O)(=O)c2ccccc2)CCN1S(=O)(=O)c1ccccc1", "note": "(centres undefined)", "inhibition": "1.61% (inactive)"}
{"smiles": "Cc1sc2ncnc(SCC(=O)N3CCCC(C(F)(F)F)C3)c2c1C", "note": "(centres undefined)", "inhibition": "8.83% (inactive)"}
{"smiles": "Cc1cc(OCC(=O)N2CCC[C@@H]2C(=O)O)c2c(C)c(C)c(=O)oc2c1", "inhibition": "5.08% (inactive)"}
{"smiles": "O=C(Nc1ncc([N+](=O)[O-])s1)C1CC(=O)N(c2ccc(F)cc2)C1", "note": "(centres undefined)", "inhibition": "13% (inactive)"}
{"smiles": "O=C1CCCN1c1ncc(S(=O)(=O)c2ccc([N+](=O)[O-])cc2)s1", "inhibition": "0.41% (inactive)"}
{"smiles": "O=C(CCc1nnc2ccc(N3CCCCC3)nn12)NCc1ccco1", "inhibition": "-3.14% (inactive)"}
{"smiles": "Cc1cc(C)c2nc(N(CCCN(C)C)C(=O)c3ccc(S(=O)(=O)N4CC(C)OC(C)C4)cc3)sc2c1", "note": "(centres undefined)", "inhibition": "7.15% (inactive)"}
{"smiles": "O=C1CC(c2ccco2)Sc2ccccc2N1", "note": "(centres undefined)", "inhibition": "-2.22% (inactive)"}
{"smiles": "O=C1NC(c2ccco2)Nc2ccccc21", "note": "(centres undefined)", "inhibition": "-3.49% (inactive)"}
{"smiles": "O=C1CC(c2ccccc2)CC(=O)C1=CN1CCCC1", "note": "(centres undefined)", "inhibition": "-0.41% (inactive)"}
{"smiles": "Cc1ccc(C(=O)NNC(=S)NC(=O)c2ccc(Cl)cc2)cc1", "inhibition": "6.07% (inactive)"}
{"smiles": "CC(=O)NNC(=S)NC(=O)c1cccc([N+](=O)[O-])c1", "inhibition": "5.04% (inactive)"}
{"smiles": "Cc1ccc(C(=O)NC(=S)NNC(=O)c2ccccc2)cc1", "inhibition": "19.1% (inactive)"}
{"smiles": "O=C(CCc1ccccc1)NNC(=S)NC(=O)c1ccc(Cl)cc1", "inhibition": "10.2% (inactive)"}
{"smiles": "COCCCNC(=S)NNC(=O)c1csc(C)n1", "inhibition": "3.64% (inactive)"}
{"smiles": "COCCCNC(=S)NNC(=O)c1cccnc1", "inhibition": "1.9% (inactive)"}
{"smiles": "CC(=O)NC(=S)NNC(=O)CCc1ccccc1", "inhibition": "-2.11% (inactive)"}
{"smiles": "CC(=O)NNC(=S)NC(=O)c1ccc(C)cc1", "inhibition": "9.68% (inactive)"}
{"smiles": "CC(C)CN(Cc1cc(=O)oc2cc3c(cc12)CCCC3)CC(C)C", "inhibition": "3.63% (inactive)"}
{"smiles": "CCOc1ncccc1C(=O)OCCN1C(=O)c2ccccc2C1=O", "inhibition": "7.33% (inactive)"}
{"smiles": "O=C(NNS(=O)(=O)c1ccccc1)c1cccc([N+](=O)[O-])c1", "inhibition": "-3.37% (inactive)"}
{"smiles": "Cc1ccc(S(=O)(=O)NCc2cccnc2)c(C)c1", "inhibition": "0.7% (inactive)"}
{"smiles": "COc1ccc(-c2nc3n(c(=O)c2C#N)CCS3)cc1", "inhibition": "2% (inactive)"}
{"smiles": "CCCNS(=O)(=O)c1cc2c3c(c1)C(C)C(=O)N3CCC2", "note": "(centres undefined)", "inhibition": "8.86% (inactive)"}
{"smiles": "CC(=O)c1ccc(NC(=S)N2CCN(CCO)CC2)cc1", "inhibition": "5.45% (inactive)"}
{"smiles": "Cc1cc(C)c(C(N)=O)c(NCCc2ccccc2)n1", "inhibition": "-2.71% (inactive)"}
{"smiles": "c1ccc(-c2nnc(CSc3nc4ccccc4[nH]3)o2)cc1", "inhibition": "-20.5% (inactive)"}
{"smiles": "CC1CCCCN1C(=O)c1ccc(NC(=O)c2ccccc2Cl)cc1", "note": "(centres undefined)", "inhibition": "3.28% (inactive)"}
{"smiles": "O=C(NNC(=S)Nc1ccccc1)c1ccc(O)cc1", "inhibition": "9.42% (inactive)"}
{"smiles": "O=C(CCc1ccccc1)NNC(=O)c1ccccc1Cl", "inhibition": "3.05% (inactive)"}
{"smiles": "O=C(NC(=S)NNC(=O)c1ccccc1O)c1ccccc1", "inhibition": "4.34% (inactive)"}
{"smiles": "O=C(CCc1ccccc1)NNC(=O)CCc1ccccc1", "inhibition": "-2.48% (inactive)"}
{"smiles": "c1ccc(C[C@H]2CNCCN2CC2(c3ccccc3)CC2)cc1", "inhibition": "-6.5% (inactive)"}
{"smiles": "Cc1cc2oc(C(=O)NCc3ccccc3)cc(=O)c2cc1C", "inhibition": "-12.8% (inactive)"}
{"smiles": "CC1=NNC(=O)/C1=C\\c1cn(-c2ccccc2)nc1-c1ccccc1", "inhibition": "10.4% (inactive)"}
{"smiles": "CC1=C(C(=O)Nc2ccc(C)cc2C)C(c2cccs2)NC(=S)N1", "note": "(centres undefined)", "inhibition": "2.73% (inactive)"}
{"smiles": "O=C(Nc1ccc(Cl)cc1)N1CCCN(Cc2ccc(F)cc2)C1", "inhibition": "0.26% (inactive)"}
{"smiles": "O=C(Nc1ccccc1)N1CCCN(Cc2ccccc2F)C1", "inhibition": "14% (inactive)"}
{"smiles": "CC1CN(c2oc(-c3ccco3)nc2C#N)CC(C)O1", "note": "(centres undefined)", "inhibition": "6.8% (inactive)"}
{"smiles": "C/C(=N\\N=C(N)N)c1ccc(Cl)cc1", "inhibition": "-0.0633% (inactive)"}
{"smiles": "C/C(=N\\N=C(N)N)c1cccc(Cl)c1", "inhibition": "9.67% (inactive)"}
{"smiles": "O=C(CNS(=O)(=O)c1ccccc1)N1CCc2ccccc2C1", "inhibition": "-1% (inactive)"}
{"smiles": "Cn1c(=O)c2c(nc(NCC3CCCO3)n2Cc2cccc(Br)c2)n(C)c1=O", "note": "(centres undefined)", "inhibition": "2.34% (inactive)"}
{"smiles": "CN(C)S(=O)(=O)N1CCN(c2ccc([N+](=O)[O-])c(NC3CC3)c2)CC1", "inhibition": "-5.83% (inactive)"}
{"smiles": "NC(=O)C[n+]1ccc(/C=N/O)cc1", "inhibition": "-7.01% (inactive)"}
{"smiles": "CC(C)(C)C(=O)C[n+]1ccc(C(N)=O)cc1", "inhibition": "-7.77% (inactive)"}
{"smiles": "CCN(CC)C(=O)C[n+]1ccc(C(N)=O)cc1", "inhibition": "-3.67% (inactive)"}
{"smiles": "CCCCCCCCCC[n+]1cccc(C(=O)N(CC)CC)c1", "inhibition": "8.08% (inactive)"}
{"smiles": "CN(C)C(=O)C[n+]1ccc(/C=N/O)cc1", "inhibition": "-5.57% (inactive)"}
{"smiles": "CCCCCCCC[n+]1cccc(C(=O)N(CC)CC)c1", "inhibition": "-7.45% (inactive)"}
{"smiles": "O=C(c1ccc(F)cc1)N1CCN(C2CC3CCC2C3)CC1", "note": "(centres undefined)", "inhibition": "-3.63% (inactive)"}
{"smiles": "O=C(Nc1ccc2ccccc2n1)c1ccccc1Br", "inhibition": "-4.26% (inactive)"}
{"smiles": "CCC(C)NC(=O)CCC(=O)NNc1nc2ccccc2c2nc(C)nn12", "note": "(centres undefined)", "inhibition": "10.9% (inactive)"}
{"smiles": "CCn1cc(NC(=O)CCl)c(C)n1", "inhibition": "-1.91% (inactive)"}
{"smiles": "CC(C)(C)OC(=O)N1CCC(c2c(C(=O)NCC3CCN(C4CCCC4)C3)cnn2-c2ccccc2)CC1", "note": "(centres undefined)", "inhibition": "4.93% (inactive)"}
{"smiles": "Oc1ccc(/C=N/Nc2nccnc2Cl)cc1", "inhibition": "-3.22% (inactive)"}
{"smiles": "Oc1ccccc1/C=N/Nc1nccnc1Cl", "inhibition": "-1.82% (inactive)"}
{"smiles": "O=C(COc1ccc(Br)cc1)N(Cc1ccccc1)c1ccccn1", "inhibition": "12.3% (inactive)"}
{"smiles": "COc1ccc(NC(=O)CSCC(=O)N(C)CC(=O)Nc2ccc(Cl)c(C(F)(F)F)c2)cc1", "inhibition": "5.95% (inactive)"}
{"smiles": "O=C(CCN1C(=O)c2ccccc2S1(=O)=O)N1CCN(c2cccc(Cl)c2)CC1", "inhibition": "0.17% (inactive)"}
{"smiles": "O=C(N/N=C/c1cc([N+](=O)[O-])ccc1O)Nc1ccccc1", "inhibition": "17.7% (inactive)"}
{"smiles": "O=C(N/N=C/c1cccc([N+](=O)[O-])c1O)C(O)(c1ccccc1)c1ccccc1", "inhibition": "2.48% (inactive)"}
{"smiles": "COc1cc(/C=N/NC(=O)c2ccc(C)nc2)cc([N+](=O)[O-])c1O", "inhibition": "2.56% (inactive)"}
{"smiles": "COc1cc([N+](=O)[O-])cc(/C=N/NC(=O)c2cc(C)nc3ccccc23)c1O", "inhibition": "21.1% (inactive)"}
{"smiles": "O=C(N/N=C/c1ccc(O)c([N+](=O)[O-])c1)C(O)(c1ccccc1)c1ccccc1", "inhibition": "4.8% (inactive)"}
{"smiles": "COc1cc(/C=N/NC(=O)c2cccnc2)ccc1OC(=O)c1ccc([N+](=O)[O-])cc1", "inhibition": "5.86% (inactive)"}
{"smiles": "COc1cc([N+](=O)[O-])cc(/C=N/NC(=O)c2ccc(C)nc2)c1O", "inhibition": "18.7% (inactive)"}
{"smiles": "COc1cc([N+](=O)[O-])cc(/C=N/NC(=O)c2cncc(Br)c2)c1O", "inhibition": "12.7% (inactive)"}
{"smiles": "CCc1ccc(NC(=S)N(CCCN2CCN(C)CC2)Cc2cccs2)cc1", "inhibition": "0.49% (inactive)"}
{"smiles": "Cc1nnc(SCC(=O)c2c(N)n(Cc3ccccc3)c(=O)n(C)c2=O)n1C", "inhibition": "-13.4% (inactive)"}
{"smiles": "CC(=O)N(c1ccccc1C)S(=O)(=O)c1ccc(Cl)cc1", "inhibition": "-12.6% (inactive)"}
{"smiles": "O=C(Nc1ccccc1)c1ccc(=O)n(Cc2ccc(F)c(F)c2)c1", "inhibition": "-6.26% (inactive)"}
{"smiles": "CCOC(=O)N1CCc2c(sc3c2c(=O)n(Cc2ccccc2)c(=O)n3Cc2ccc(C)cc2)C1", "inhibition": "-2.36% (inactive)"}
{"smiles": "CSc1ccccc1C(=O)C1CCCN(C(=O)c2csnn2)C1", "note": "(centres undefined)", "inhibition": "-11.4% (inactive)"}
{"smiles": "COc1ccc(C(=O)NC2CC2)cc1OC1CCN(Cc2ccc(F)cc2Cl)CC1", "inhibition": "-3.14% (inactive)"}
{"smiles": "CC(O)(C#CCN1CCCC1)c1ccccc1", "note": "(centres undefined)", "inhibition": "-6.56% (inactive)"}
{"smiles": "CCOC(=O)Cc1csc(NC(=O)c2sc3nc4ccc(C)cc4cc3c2N)n1", "inhibition": "-5.8% (inactive)"}
{"smiles": "Cn1c(-c2ccc3c(c2)OCO3)cnc1NCc1cccc(Cl)c1", "inhibition": "2.65% (inactive)"}
{"smiles": "Cc1ccc(CNc2ncc(-c3ccc4c(c3)OCO4)n2C)cc1", "inhibition": "-2.15% (inactive)"}
{"smiles": "Cc1ccccc1Nc1nnc(SCC(=O)N(C)C2CCS(=O)(=O)C2)s1", "note": "(centres undefined)", "inhibition": "-26.7% (inactive)"}
{"smiles": "Cc1cccc(NC(=O)C2CCCN(S(=O)(=O)c3cccc4nsnc34)C2)c1", "note": "(centres undefined)", "inhibition": "11% (inactive)"}
{"smiles": "COc1ccc(NC(=O)C2CCCN(C(=O)Nc3ccc(OC)cc3)C2)cc1", "note": "(centres undefined)", "inhibition": "13.2% (inactive)"}
{"smiles": "Cc1ccc(S(=O)(=O)NNC(=O)C(=O)NNc2ccccn2)cc1", "inhibition": "1.07% (inactive)"}
{"smiles": "O=C(NNc1ccccn1)C(=O)NNS(=O)(=O)c1ccc(F)cc1", "inhibition": "-7.54% (inactive)"}
{"smiles": "CCOc1ccc2c(c1)OC(c1ccc(C)cc1)(C(F)(F)F)NC2=O", "note": "(centres undefined)", "inhibition": "2.02% (inactive)"}
{"smiles": "COC(=O)c1c(NC(=O)CSc2nnc(Cn3nnc4ccccc43)n2C)sc(C)c1C", "inhibition": "8.24% (inactive)"}
{"smiles": "Cc1sc2nc(CSc3nc4ccccc4s3)[nH]c(=O)c2c1C", "inhibition": "-8.83% (inactive)"}
{"smiles": "COc1ccc(NS(=O)(=O)c2cc(OC)ccc2OC)cc1", "inhibition": "-1.85% (inactive)"}
{"smiles": "Fc1ccccc1C1CC(c2ccco2)=Nc2ccccc2S1", "note": "(centres undefined)", "inhibition": "9.62% (inactive)"}
{"smiles": "CC(=O)NC1Sc2ccccc2N=C1c1ccccc1", "note": "(centres undefined)", "inhibition": "-15.8% (inactive)"}
{"smiles": "Cc1ccc(Cl)cc1N(CC(=O)N1CCCCCC1)S(C)(=O)=O", "inhibition": "-3.02% (inactive)"}
{"smiles": "c1ccc(N2CCN(Cc3ccnc4ccccc34)CC2)cc1", "inhibition": "-4.89% (inactive)"}
{"smiles": "O=S(=O)(c1ccc(Cl)cc1)N1CCN(Cc2ccc(O)c3ncccc23)CC1", "inhibition": "-17.9% (inactive)"}
{"smiles": "Oc1ccc2ccccc2c1CN1CCN(c2ccccc2)CC1", "inhibition": "2.7% (inactive)"}
{"smiles": "CCCOCc1ccc(O)c2ncccc12", "inhibition": "16.8% (inactive)"}
{"smiles": "CCOc1cccc(CN2CCN(c3cccc(C(F)(F)F)c3)CC2)c1O", "inhibition": "-5.55% (inactive)"}
{"smiles": "CC(C)COCc1ccc(O)c2ncccc12", "inhibition": "1.72% (inactive)"}
{"smiles": "O=[N+]([O-])c1cc(CN2CCN(c3ccccc3)CC2)c(O)c2ncccc12", "inhibition": "4.63% (inactive)"}
{"smiles": "Oc1ccc(CN2CCCCC2)c2cccnc12", "inhibition": "-7.91% (inactive)"}
